KinaseGlo FLuc: Kinase-Glo luciferase inhibition (counter-screen). Q27757. Kinase-Glo luciferase, ATP luminescence, 8 min. 200,000 tested, 0.28% active. Potency, µM (highest dose often 38.3 µM), for inactives: at the highest dose activity change, negative = inhibition, most hits filed as inhibitors; note: % is set by controls: 0 for no effect and ±100 for the full control effect; nearly all actives have a fitted effect of over 60% in size
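Kinase-Glo luciferase light output from ATP and luciferin was measured with 10 uM ATP, within the enzyme's linear range. Buffer: 50 mM imidazole pH 7.2, 50 mM KCl, 7 mM MgCl2, 0.01% Tween 20, 0.05% BSA; luminescence read after 8 min at ambient temperature.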
FLuc modulator: counter-screen for miR-21 project: firefly luciferase inhibitors or activators; P08659; purified FLuc, Km substrates, luminescence inhibition; Potency, µM (series often up to 57.5 µM), inactives show at the top dose activity change, negative = inhibition, most hits filed as inhibitors; 360,000 tested, 6.9% active;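 note: plate controls were vehicle for no effect and reference inhibitor for full effect; nearly all actives have a fitted effect of over 55% in size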
Target sequence (P08659 whole entry, looked up): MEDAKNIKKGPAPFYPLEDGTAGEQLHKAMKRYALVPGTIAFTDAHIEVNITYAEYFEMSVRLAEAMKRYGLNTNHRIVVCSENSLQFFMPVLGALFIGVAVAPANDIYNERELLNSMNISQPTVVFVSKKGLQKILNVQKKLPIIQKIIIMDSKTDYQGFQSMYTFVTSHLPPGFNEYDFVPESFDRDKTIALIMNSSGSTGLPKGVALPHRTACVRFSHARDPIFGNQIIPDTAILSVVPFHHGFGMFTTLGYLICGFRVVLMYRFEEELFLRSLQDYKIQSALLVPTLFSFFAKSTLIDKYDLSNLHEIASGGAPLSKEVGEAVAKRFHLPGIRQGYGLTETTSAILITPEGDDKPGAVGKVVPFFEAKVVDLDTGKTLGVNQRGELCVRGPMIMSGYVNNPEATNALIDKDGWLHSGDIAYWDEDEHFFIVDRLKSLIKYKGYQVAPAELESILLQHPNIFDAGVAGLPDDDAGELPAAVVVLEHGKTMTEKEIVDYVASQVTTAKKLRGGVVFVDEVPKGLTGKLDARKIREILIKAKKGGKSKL
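Purified P. pyralis luciferase (10nM final) with 10uM D-luciferin and 10uM ATP (Km levels) in 50mM Tris acetate pH 7.5, 10mM Mg acetate, 0.01% Tween-20, 0.05% BSA; qHTS 6-point titration, ~60 µM downward; luminescence read.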
ELG1 genotoxic: inducers of genotoxicity in HEK293T ELG1-luciferase cells; HEK293T ELG1-luciferase reporter, luminescence, 16 h; Potency, µM (series often up to 46 µM), for the others: at the highest dose activity change, positive = activation, usual class: activators; 330,000 tested, 1.3% active; AID 504466; note: % of control where 0% means no effect; nearly all actives have a fitted effect of over 60% in size
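After overnight (16 hr) compound treatment at 37 °C, ELG1-luciferase HEK293T cells were lysed with ONE-Glo; luminescence quantified 30 min later at room temperature.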
SMN2 splice enh: enhancers of SMN2 splice variant expression; HEK293 SMN2-luciferase splicing reporter, luminescence, 30-36 h; Potency, µM (top dose mostly 46.1 µM), without a hit: at the top dose activity change, positive = activation, actives largely listed as activators; 210,000 tested, 2.8% active; note: % of control where 0% means no effect; nearly all actives have a fitted effect of over 55% in size
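HEK293 cells carry an SMN2 […]–luciferase reporter in which exon 7 inclusion puts luciferase in frame. Cells were plated 10-12 h before compound addition, then incubated 30-36 h at 37C. ONE-Glo luminescence was read; sodium butyrate at 4.5 mM final served as control.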
Rab9 promoter act: activates the Rab9 promoter. AID 485297. Huh7 Rab9 promoter-luciferase reporter, luminescence, 24 h. Potency, µM (doses to about 9.22 µM), inactives show at the highest dose activation, negative = inhibition, hits mostly activators. 320,000 tested, 2.8% active; note: % of control where 0% means no effect; nearly all actives have a fitted effect of over 60% in size
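Quantitative HTS format; Huh7 Rab9-luciferase reporter cells (1500/well) receive compound 2 h post-plating, incubate 24 h at 37 °C, then get luciferase reagent for 10 min before luminescence reading.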
NPC1 prom act: activates the NPC1 promoter. Huh7 NPC1 promoter luciferase reporter, 24 h. Potency, µM (doses to about 9.22 µM), inactives show at the top dose activation, usual class: activators. 320,000 tested, 2.4% active. AID 485313; note: % of control where 0% means no effect; nearly all actives have a fitted effect of over 60% in size
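NPC1 promoter–luciferase Huh7 cells; 24 h compound; luminescence.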
* = called active by the depositor; u = inconclusive; x = not tested or not shown; [ ] = another dose, or the depositor's remark. Compounds with a hit are over-represented: about 7.5% of the library has one in this group of screens. Calls come from the whole dose curve; as a rule, active = well fitted curve in the direction sought with a large enough effect; inconclusive = small, poorly fitted or top-dose-only effect, or another doubt; inactive = no such curve, though single readings can be large; an effect the other way counts as inactive or inconclusive. Potency is the fitted concentration of half-maximal effect.

SMILES	KinaseGlo FLuc	FLuc modulator	ELG1 genotoxic	SMN2 splice enh	Rab9 promoter act	NPC1 prom act
CCOC(=O)N/N=C\c1cccc(OC)c1OC/C=C/c1ccccc1	x	9.5µM*	-4%	x	9%	4%
CC(=O)Nc1ccc(Nc2ncnc3c2c(-c2ccccc2)cn3-c2ccc(C)c(Cl)c2)cc1	x	2%	x	x	x	x
CC(=O)/C=C1\C(=O)N(C)c2ccccc21	x	x	x	x	-44%[46.1 µM]	-30%[46.1 µM]
O=C(O)c1cncc(C#Cc2ccccc2)c1	x	u	-2%	x	15%	2%
CCCC(=O)NNC(=O)c1c(O)c2ccccc2[nH]c1=O	-5%	-2%	1%	-8%	u	-9%
Cc1ccc(/C=N/Nc2ccc(C(=O)O)cc2)o1	-16%	6.7µM*	u	10µM*	0.4µM*	0.71µM*
Cc1cc(C)nc(SC2=CS(=O)(=O)c3ccccc32)n1	0%	-12%	-44%	u	-5%	-8%
CC(CC12CC3CC(CC(C3)C1)C2)NCc1ccccc1O (centres undefined)	x	4%	-8%	x	-4%	0%
Cc1cc(C(=O)CN2CC(C)OC(C)C2)c(C)n1-c1ccccc1 (centres undefined)	-2%	u	21µM*	u	u	u
COc1ccc(C(=O)Nc2cc(C(=O)NCCc3ccccc3)ccc2Cl)cc1	-5%	u	16%	10µM*	26%	10%
Cc1ccc(OCCn2nc3ccccc3n2)c(C)c1	2%	u	18µM*	3%	18%	12%
COc1cc(/C=C/c2nc3ccccc3c(=O)[nH]2)cc(Cl)c1O	x	-7%	2%	x	0%	15%
CCCOc1ncnc2c1[nH]c1ccc(OC)cc12	x	2.4µM*	u	x	0.56µM*	1.1µM*
CCCCCCCCCCCCCCC[C@@H](O)[C@H](CO)NC(C)=O	-1%	x	x	-7%	x	x
CC(=O)Nc1cccc(-c2csc(Nc3ccccn3)n2)c1	-4%	1.5µM*	u	11µM*	1.1µM*	1.3µM*
Cc1cnc(C(=O)Nc2cc(F)ccc2C)cn1	-5%	-18%	4%	-3%	12%	0%
CCOC(=O)COc1ccc(Br)cc1/C=C1\SC(N)=NC1=O	x	0%	3%	x	7%	0%
N#Cc1cccc(NC(=O)CSc2nnc(-c3n[nH]c4ccccc34)o2)c1	2%	-15%	20%	13µM*	u	u
COc1cc(NC(=O)c2ccc3c(c2)OCCO3)ccc1NC(=O)c1ccccc1Cl	x	-2%	12%	x	-1%	10%
COc1cccc(C(=O)Nc2c(C(=O)c3ccc(F)cc3)oc3ccccc23)c1	x	-1%	x	-6%	x	x
Cn1c(SCc2nn[nH]n2)nc2c1c(=O)n(Cc1ccccc1Cl)c(=O)n2C	0%	0%	-5%	18%	-3%	-3%
O=c1c2ccccc2nc(-c2ccco2)n1CCc1ccc(O)cc1	x	-15%	-15%	x	6%	-5%
O=C(N/N=C/c1ccc(OC(F)F)cc1)C1=COCCO1	-18%	8.5µM*	u	11µM*	2µM*	3.2µM*
O=C(c1ccc(NS(=O)(=O)c2cccc(F)c2)cc1)N1CCCCC1	x	1%	0%	x	0%	1%
COC(=O)c1sccc1NC(=O)Nc1ccc(F)cc1F	x	21µM*	4%	x	2%	-3%
SMILES	KinaseGlo FLuc	FLuc modulator	ELG1 genotoxic	SMN2 splice enh	Rab9 promoter act	NPC1 prom act
Cn1c(Cl)c(/C=N/OC(=O)c2ccccc2Cl)c2ccccc21	3%	6.7µM*	-2%	-1%	-1%	2%
O=C(Cc1ccccc1)Nc1ccc2[nH]ncc2c1	x	-18%	-5%	x	1%	9%
O=C(O)c1ccc(NS(=O)(=O)c2cccc(C(=O)Nc3cccc(C(=O)O)c3)c2)cc1	x	u	0%	x	0%	0%
COc1ccc2sc(NC(C)=O)nc2c1	-17%	17µM*	9.2µM*	18µM*	u	2.5µM*
CCCCc1ccc(-c2ccc(Br)cc2)nc1	-9%	1.2µM*	u	3.5µM*	1µM*	1.3µM*
COC(=O)c1cc(C(C)=O)n2ccccc12	-1%	11%	u	12%	-3%	-2%
CC(/C=C/c1cccc(Oc2ccc(F)cc2)c1)N(O)C(N)=O (centres undefined)	1%	x	x	-26%	10%[46.1 µM]	0%[46.1 µM]
O=C(CSc1nc(-c2ccccc2Cl)ns1)NCc1ccco1	-4%	u	0%	-7%	0%	2%
COc1ccc(-c2nc3sc(CCNS(=O)(=O)c4c(C)cc(C)cc4C)c(C)n3n2)cc1	x	-1%	x	x	x	x
Cc1cccc(CC(=O)Nc2cccc(-c3nc4cccnc4s3)c2)c1	x	-2%	x	x	x	x
O=C(Nc1cccc(Cl)c1)Nc1ccccc1C(=O)NCc1ccco1	-10%	19µM*	1%	9%	7%	3%
Cc1ccsc1/C=N/Nc1ccc(C(=O)O)cc1	x	0.27µM*	u	x	u	u
CC(C)N1C(=O)CN(C2CCCCCC2)C(=O)C1c1ccccc1F (centres undefined)	-2%	-14%	u	7%	u	3.5µM*
Cc1cccc(/N=C/c2sc3ccccc3c2O)n1	x	0.48µM*	4.6µM*	x	u	21%
Cc1cc(/C=N/n2cnnc2)c(C)n1-c1ccccc1	-2%	u	7%	22%	-1%	4%
Cc1ccc(/C=N/c2sc3c(c2C#N)CCCCC3)o1	u	0.17µM*	1.5µM*	-32%	4µM*	4.5µM*
Cc1ccc(-c2nn(-c3ccccc3)cc2CO)o1	1%	12µM*	u	8.9µM*	u	u
COC(=O)c1ccc(NC(=O)CC(=O)Nc2ccc(C(=O)OC)cc2)cc1	x	1%	2%	x	-3%	-2%
COc1ccccc1CNS(=O)(=O)c1ccc(F)c(C(=O)Nc2cc(Cl)ccc2OC)c1	x	-3%	x	x	x	x
O=C(O)Cc1ccc(NC(=O)Nc2ccc3c(c2)OCO3)cc1	x	9.5µM*	u	x	u	26%
Cc1ccc(Nc2ccc(C(=O)O)cc2N)cc1	-11%	5.4µM*	u	u	26%[1.84 µM]	u
CN(C(=O)/C=C/c1ccc2c(c1)OCO2)c1ccccc1	0%	u	8%	u	u	u
O=C(Cc1ccc(F)cc1)OCC(=O)c1cc2ccccc2o1	1%	21µM*	1%	7%	2%	9%

Bioassay records as filed in PubChem.
